# Experimental data as given in PubChem BioAssay (NCATS).
# Records with an inconclusive call do not appear. Values without a mark were called inactive. Calls of active or inactive are those of the source. The call rests on the fitted dose curve; in most records, active means well fitted activation curve with a large enough effect; inconclusive means small, poorly fitted or top-dose-only effect; inactive means no such curve, though single readings can be large or run the other way.
# Target: Arylsulfatase A (Homo sapiens) (UniProt P15289)
# Sequence (P15289 whole entry, looked up): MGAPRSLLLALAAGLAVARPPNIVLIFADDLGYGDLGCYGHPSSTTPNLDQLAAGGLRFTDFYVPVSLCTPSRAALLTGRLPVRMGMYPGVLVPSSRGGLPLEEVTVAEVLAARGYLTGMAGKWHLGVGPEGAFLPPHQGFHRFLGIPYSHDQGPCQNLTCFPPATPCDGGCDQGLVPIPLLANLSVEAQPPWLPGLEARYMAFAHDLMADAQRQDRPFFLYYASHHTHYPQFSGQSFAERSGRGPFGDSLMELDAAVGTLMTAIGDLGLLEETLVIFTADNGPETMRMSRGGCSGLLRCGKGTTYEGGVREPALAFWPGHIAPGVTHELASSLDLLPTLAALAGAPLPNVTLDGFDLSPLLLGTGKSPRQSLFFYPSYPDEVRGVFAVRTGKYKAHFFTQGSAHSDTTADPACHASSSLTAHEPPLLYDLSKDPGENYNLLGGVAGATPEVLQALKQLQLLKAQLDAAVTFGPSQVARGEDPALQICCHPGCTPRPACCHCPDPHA
# Assay: qHTS screen for enhancers of Arylsulfatase A (ASA1): LOPAC Validation Assay (AID 720538); on activity change, positive = activation: 0% is about no effect
# Details: ASA enzyme activity, LOPAC qHTS enhancer assay; series mostly up to 57.5 µM; activity change, positive = activation: at the top concentration
# From the text: Lysosomal storage diseases (LSDs) are caused by genetic mutations in genes encoding proteins important for normal lysosomal function. In affected patients, symptoms are usually not manifested unless the mutations result in more than 90% reduction of enzymatic activity of a specific lysosomal enzyme. […] Small molecules could function as enzyme enhancement agents by binding to and stabilizing mutant misfolded proteins in the endoplasmic reticulum (ER), allowing them to evade the ER associated degradation (ERAD), and eventually reach the lysosome. Moreover, small molecules is hypothesized to be able to enhance the residual activity of deficient lysosomal enzyme by either interacting directly with the mutant enzyme or indirectly by acting in different cellular pathways; resulting to increased levels of the mutant and partially functional protein in the lysosomal compartment.
# A cell based assay in 1536 well plate format was developed to evaluate activity of the lysosomal sulfatase ASA1 enzyme. ASA1 is deficient in metachromatic leukodystrophy (MLD), an LSD characterized by progressive neurodegeneration for which specific treatment is not available. Compounds that are active may therefore have some therapeutic application for this disease. This assay was used to validate the ASA1 qHTS using the Sigma LOPAC library. In this assay increase in signal = enhanced ASA1 activity. Activation is the desired outcome for this assay.
# NIH Chemical Genomics Center [NCGC]
# NIH Molecular Libraries Probe Centers Network [MLPCN]
# Assay Submitter (PI): Gustavo Maegawa, Johns Hopkins University School of Medicine
# [2] Gieselmann V, et al. Acta Paediatr Suppl. 2008; 97: 15-21
# Four microliter (~8,000 cells/well) of SV40-transformed skin fibroblasts from an MLD patient (ASA-I179S) were seeded into a 1,536 solid white plate. Cells were left to adhere for 6 hrs, followed by addition of 23 nL of compounds. Cells were incubated with compounds for 48h at 37 degree C and 5% CO2. Four microliter of 1 mM pNCS substrate/lysis buffer (0.5mM pNCS final concentration) was added and incubated for 14h at room temperature. To stop the reaction, […] of 5 N of NaOH (1N NaOH final concentration) was then added and fluorescence was measured using the ViewLux plate reader (Ex=525 nm; Em=598 nm).
# Potency means the concentration at half of the fitted maximal effect.
SMILES,"activity change, positive = activation",outcome,Potency
CC(C)C(=O)Nc1ccc([N+](=O)[O-])c(C(F)(F)F)c1,-11.5%,,
Cc1ccccc1N1C(=O)c2cc(S(N)(=O)=O)c(Cl)cc2NC1C (stereo not given),2.44%,,
CN1CCN(CCCN2c3ccccc3Sc3ccc(Cl)cc32)CC1,7.48%,,
Clc1ccccc1C(c1ccccc1)(c1ccccc1)n1ccnc1,-52%,,
COc1cc2nc(N3CCN(C(=O)C4COc5ccccc5O4)CC3)nc(N)c2cc1OC (stereo not given),,inactive,
O=C(CCCN1CCC(O)(c2ccc(Cl)cc2)CC1)c1ccc(F)cc1,-15.9%,,
CN1C(C(=O)Nc2ccccn2)=C(O)c2ccccc2S1(=O)=O,-41.4%,,
CN(Cc1cnc2nc(N)nc(N)c2n1)c1ccc(C(=O)N[C@@H](CCC(=O)O)C(=O)O)cc1,,inactive,
Cc1cc(C(C)(C)C)cc(C)c1CC1=NCCN1,-25.8%,,
CN1CCN(C2=Nc3cc(Cl)ccc3Nc3ccccc32)CC1,,inactive,
COc1cc2nc(N(C)CCCNC(=O)C3CCCO3)nc(N)c2cc1OC (stereo not given),-9.87%,,
CN(C)c1nc(N(C)C)nc(N(C)C)n1,-48.4%,,
CC#C[C@]1(O)CC[C@H]2[C@@H]3CCC4=CC(=O)CCC4=C3[C@@H](c3ccc(N(C)C)cc3)C[C@@]21C,,inactive,
CC(C)Cc1ccc(C(C)C(=O)O)cc1 (stereo not given),-23.7%,,
O=C1Cc2cc(CCN3CCN(c4nsc5ccccc45)CC3)c(Cl)cc2N1,-36.1%,,
Nc1nc2c(ncn2COC(CO)CO)c(=O)[nH]1,,inactive; inhibitor; fitted 0.0301 uM,
Cc1cc(C(C)(C)C)c(O)c(C)c1CC1=NCCN1,,inactive,
CC12CC3CC(C)(C1)CC(N)(C3)C2,22.6%,,
CN(C)CCCN1c2ccccc2CCc2ccc(Cl)cc21,-1.33%,,
CC(C)(Oc1ccc(C2CC2(Cl)Cl)cc1)C(=O)O (stereo not given),,inactive; inhibitor; fitted 2.3934 uM,

SMILES,"activity change, positive = activation",outcome,Potency
NCCS(=O)(=O)O,-1.55%,,
COc1cc2nc(N3CCN(C(=O)c4ccco4)CC3)nc(N)c2cc1OC,,inactive,
Cc1cn([C@H]2C[C@H](N=[N+]=[N-])[C@@H](CO)O2)c(=O)[nH]c1=O,,inactive,
C[C@H]1c2cccc(O)c2C(O)=C2C(=O)[C@]3(O)C(O)=C(C(N)=O)C(=O)[C@@H](N(C)C)[C@@H]3[C@@H](O)[C@@H]21,-48.3%,,
CCCNCC(O)COc1ccccc1C(=O)CCc1ccccc1 (stereo not given),56.5%,,
NS(=O)(=O)c1cc2c(cc1Cl)NCNS2(=O)=O,-2.57%,,
Cc1cn([C@H]2C=C[C@@H](CO)O2)c(=O)[nH]c1=O,-2.25%,,
CS(=O)(=O)Nc1ccc([N+](=O)[O-])cc1Oc1ccccc1,,inactive,
CNCCCC12CCC(c3ccccc31)c1ccccc12,,inactive,
COc1ccc(CCN(C)CCCC(C#N)(c2ccc(OC)c(OC)c2)C(C)C)cc1OC (stereo not given),,inactive,
COc1ccc2c(c1)c(CC(=O)O)c(C)n2C(=O)c1ccc(Cl)cc1,-1.18%,,
COC(=O)Nc1nc2ccc(C(=O)c3cccs3)cc2[nH]1,-144%,,
O=C(c1ccc(OCCN2CCCCC2)cc1)c1c(-c2ccc(O)cc2)sc2cc(O)ccc12,-22.6%,,
Cn1c(=O)c2c(ncn2C)n(C)c1=O,,inactive,
CN(C)CCC=C1c2ccccc2C=Cc2ccccc21,1.98%,,
Clc1ccc2c(c1)C(N1CCNCC1)=Nc1ccccc1O2,3.89%,,
CCN1CCCC1CNC(=O)c1cc(S(=O)(=O)CC)c(N)cc1OC (stereo not given),,inactive,
O=C1c2c(O)ccc(O)c2C(=O)c2c(NCCNCCO)ccc(NCCNCCO)c21,,,23.9 µM (active)
O=c1c(-c2ccc(O)cc2)coc2cc(O)cc(O)c12,3.93%,,
CC(C(=O)O)c1cccc(C(=O)c2ccccc2)c1 (stereo not given),19.6%,,
